# Test results as given in PubChem BioAssay (NCI).
# The panel holds about 79,000 compounds, 15% with a hit somewhere; the sample as a whole holds those more often. A number with no mark means an inactive call. No stated cut-off is given here; in the data, active means growth inhibition above about 70%; inactive means the rest.
# Assay: NCI Yeast Anticancer Drug Screen. Data for the cln2 rad14 strain (AID 165);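 further: 0% = growth equal to vehicle treated cultures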
# Conditions: S. cerevisiae cln2 rad14 strain, at 50.0 µM, hits give high values
# Outline: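 Test compounds were added to cln2 rad14 yeast cultures; inhibition of growth was then determined by comparison with vehicle treatment.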
row,SMILES,growth inhibition
1,CCCCC/C(C)=C(\C#N)C(=O)OC,-15.3%
2,CCOC(=O)CC(C)C(C(=O)OCC)C(=O)OCC (stereo not given),4.15%
3,CC(=O)c1sc2c(c1OC(=O)c1ccco1)c(=O)n(-c1ccccc1)c(=S)n2-c1ccccc1,25.6%
4,COc1nc2c(c(O)c(C)c(=O)n2OC2OCC(OC(C)=O)C(OC(C)=O)C2OC(C)=O)c(=O)n1C (stereo not given),-1.85%
5,Cn1c2ccccc2c2oc(CO)cc(=O)c21,23.9%
6,CCN(C=O)c1ccccc1,-0.8%
7,COc1cc(NC(C)CNC(C)C)c2ncccc2c1 (stereo not given),-34%
8,CN(C)C(=O)C(NCCO)c1ccccc1 (stereo not given),-27.8%
9,CCN(CC)CCCNc1ncc(C)c2[nH]c3ccncc3c12,-9.1%
10,C/C=C/C(O)CCCC (stereo not given),2.75%
11,Cc1ccc(C)c(NC(=O)C(=O)C2C(=O)N(c3ccccc3)N=C2N)c1 (stereo not given),1.9%
12,Cn1c2cc(Cl)c(Cl)cc2nc2cc3c(cc21)c(Cl)c(=O)c1cc2cc(Cl)c(Cl)cc2cc13,25.9%
13,COC(=O)c1ccc(SCCC(=O)CNc2nc(N)nc(N)c2[N+](=O)[O-])cc1,22.3%
14,Cc1cc(Cl)cc(Cl)c1OCC(=O)O,-24.3%
15,NC(=O)c1ccccc1O,6.2%
16,C/C(=N/NC(N)=O)C1c2ccccc2Cc2ccccc21,-0.3%
17,O=C(O/N=C(\c1ccccc1)C(Br)c1ccccc1)c1ccccc1 (stereo not given),-2.05%
18,N#CC1(C(c2cccc3ccccc23)c2cccc3ccc4ccccc4c23)CC(=O)OC1=O (stereo not given),12.1%
19,CCC(C)OC(=S)S.[Cu+2] (stereo not given),-4.8%
20,COc1ccc2[nH]c3c(C)c4c(c(C)c3c2c1)CN(C)CC4,-1.25%

row,SMILES,growth inhibition
1,COC(=O)[C@H]1C=C[C@H](OC2OC(COC(C)=O)C(OC(C)=O)C(OC(C)=O)C2OC(C)=O)n2c(=O)n(-c3ccccc3)c(=O)n21 (stereo not given in full),5.5%
2,CCOC(CN=Cc1ccc2c(c1)Sc1ccccc1O2)OCC,55.2%
3,CCOc1ccc(NC(=O)CC2SC(=Nc3ccc(C)cc3)NC2=O)cc1 (stereo not given),4.35%
4,CN(C)C(=O)Sc1ccc(O)cc1,-28.3%
5,CC(=O)c1cc2c(cc1C)C(C)(C)CCC2,-47.7%
6,CCOC(=O)C1=C(C)Oc2cc3c(cc2C1c1cc(OC)c(O)c(OC)c1)OCO3 (stereo not given),9.75%
7,CN(C)NC(=O)Nc1ccc2ccccc2c1,-41%
8,Cc1cc(C)c2c(=O)c3c(oc2c1)O[C@@](C)(CO)C[C@@H]3c1ccccc1,6.05%
9,COc1ccc(-c2cc(C(=O)Nc3cccc(C(F)(F)F)c3)[nH]c(=S)n2)cc1,19.3%
10,O=C1NC(=O)C2(CCN(Cc3ccccc3)CC2)N1c1ccccc1,6%
11,CC(=O)Oc1c(C)cc2c(c1C)C(C)(C)CN2C(=O)C(C)(C)C,-7.15%
12,COC(=O)C(C(C[N+](=O)[O-])c1ccco1)=P(c1ccccc1)(c1ccccc1)c1ccccc1 (stereo not given),8.15%
13,Cn1ccc2c([N+](=O)[O-])cccc2c1=O,-45.9%
14,CS(=O)(=O)N(CCC#N)c1ccc(C=O)cc1,-8.1%
15,OCC1CCCC1,-2.95%
16,CC1([N+](=O)[O-])COC2(CCCC2)OC1,-21.8%
17,COc1ccccc1NCS(=O)(=O)O,-60.2%
18,CCc1ccc2c(c1)C(=O)c1c(c(-c3ccccc3)c3ccccc3c1-c1ccccc1)C2=O,-18.1%
19,CNc1ncnc2nc(C)c(C)nc12,8.4%
20,O=C(c1ccc(O)c(C(=O)O)c1)c1ccc(O)c(C(=O)O)c1,-0.7%

# Assay: NCI Yeast Anticancer Drug Screen. Data for the bub3 strain (AID 167)
# Conditions: S. cerevisiae bub3 mutant strain, at 50.0 µM, hits give high values
# Outline: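 Inhibition values come from growth of compound-treated mutant yeast normalised to vehicle-treated controls.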
row,SMILES,growth inhibition
1,CCCCC/C(C)=C(\C#N)C(=O)OC,-34%
2,CCOC(=O)CC(C)C(C(=O)OCC)C(=O)OCC (stereo not given),23.6%
3,CC(=O)c1sc2c(c1OC(=O)c1ccco1)c(=O)n(-c1ccccc1)c(=S)n2-c1ccccc1,6.85%
4,COc1nc2c(c(O)c(C)c(=O)n2OC2OCC(OC(C)=O)C(OC(C)=O)C2OC(C)=O)c(=O)n1C (stereo not given),-10.3%
5,Cn1c2ccccc2c2oc(CO)cc(=O)c21,10.4%
6,CCN(C=O)c1ccccc1,5.95%
7,COc1cc(NC(C)CNC(C)C)c2ncccc2c1 (stereo not given),7%
8,CN(C)C(=O)C(NCCO)c1ccccc1 (stereo not given),14%
9,CCN(CC)CCCNc1ncc(C)c2[nH]c3ccncc3c12,-0.25%
10,C/C=C/C(O)CCCC (stereo not given),-28.2%
11,Cc1ccc(C)c(NC(=O)C(=O)C2C(=O)N(c3ccccc3)N=C2N)c1 (stereo not given),-26.4%
12,Cn1c2cc(Cl)c(Cl)cc2nc2cc3c(cc21)c(Cl)c(=O)c1cc2cc(Cl)c(Cl)cc2cc13,-2.85%
13,COC(=O)c1ccc(SCCC(=O)CNc2nc(N)nc(N)c2[N+](=O)[O-])cc1,-0.2%
14,Cc1cc(Cl)cc(Cl)c1OCC(=O)O,-1.75%
15,NC(=O)c1ccccc1O,0.6%
16,C/C(=N/NC(N)=O)C1c2ccccc2Cc2ccccc21,16.9%
17,O=C(O/N=C(\c1ccccc1)C(Br)c1ccccc1)c1ccccc1 (stereo not given),8.4%
18,N#CC1(C(c2cccc3ccccc23)c2cccc3ccc4ccccc4c23)CC(=O)OC1=O (stereo not given),-2.55%
19,CCC(C)OC(=S)S.[Cu+2] (stereo not given),-76.5%
20,COc1ccc2[nH]c3c(C)c4c(c(C)c3c2c1)CN(C)CC4,-7.6%

row,SMILES,growth inhibition
1,COC(=O)[C@H]1C=C[C@H](OC2OC(COC(C)=O)C(OC(C)=O)C(OC(C)=O)C2OC(C)=O)n2c(=O)n(-c3ccccc3)c(=O)n21 (stereo not given in full),15.8%
2,CCOC(CN=Cc1ccc2c(c1)Sc1ccccc1O2)OCC,64.8%
3,CCOc1ccc(NC(=O)CC2SC(=Nc3ccc(C)cc3)NC2=O)cc1 (stereo not given),-31.9%
4,CN(C)C(=O)Sc1ccc(O)cc1,12.9%
5,CC(=O)c1cc2c(cc1C)C(C)(C)CCC2,-16.4%
6,CCOC(=O)C1=C(C)Oc2cc3c(cc2C1c1cc(OC)c(O)c(OC)c1)OCO3 (stereo not given),27.4%
7,CN(C)NC(=O)Nc1ccc2ccccc2c1,-24.2%
8,Cc1cc(C)c2c(=O)c3c(oc2c1)O[C@@](C)(CO)C[C@@H]3c1ccccc1,12%
9,COc1ccc(-c2cc(C(=O)Nc3cccc(C(F)(F)F)c3)[nH]c(=S)n2)cc1,-14.1%
10,O=C1NC(=O)C2(CCN(Cc3ccccc3)CC2)N1c1ccccc1,13.3%
11,CC(=O)Oc1c(C)cc2c(c1C)C(C)(C)CN2C(=O)C(C)(C)C,-1.3%
12,COC(=O)C(C(C[N+](=O)[O-])c1ccco1)=P(c1ccccc1)(c1ccccc1)c1ccccc1 (stereo not given),0.95%
13,Cn1ccc2c([N+](=O)[O-])cccc2c1=O,-25.4%
14,CS(=O)(=O)N(CCC#N)c1ccc(C=O)cc1,-12.2%
15,OCC1CCCC1,-1.5%
16,CC1([N+](=O)[O-])COC2(CCCC2)OC1,-12.9%
17,COc1ccccc1NCS(=O)(=O)O,11.2%
18,CCc1ccc2c(c1)C(=O)c1c(c(-c3ccccc3)c3ccccc3c1-c1ccccc1)C2=O,13.8%
19,CNc1ncnc2nc(C)c(C)nc12,-6.05%
20,O=C(c1ccc(O)c(C(=O)O)c1)c1ccc(O)c(C(=O)O)c1,-19.9%
